AmpC inh no detg – blocks E. coli AmpC beta-lactamase in detergent-free assay; Potency, µM (highest dose often 57.1 µM), without a hit: at the highest dose activity change, negative = inhibition, hits mostly inhibitors; hit rate 0.52% among 330,000; AID 485341; AmpC nitrocefin hydrolysis, absorbance 480 nm, 0.0001% Triton; P00811;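 further: plate controls were no compound for no effect and no enzyme for full effect; nearly all actives have a fitted effect of over 20% in size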
Target sequence (P00811 whole entry, looked up): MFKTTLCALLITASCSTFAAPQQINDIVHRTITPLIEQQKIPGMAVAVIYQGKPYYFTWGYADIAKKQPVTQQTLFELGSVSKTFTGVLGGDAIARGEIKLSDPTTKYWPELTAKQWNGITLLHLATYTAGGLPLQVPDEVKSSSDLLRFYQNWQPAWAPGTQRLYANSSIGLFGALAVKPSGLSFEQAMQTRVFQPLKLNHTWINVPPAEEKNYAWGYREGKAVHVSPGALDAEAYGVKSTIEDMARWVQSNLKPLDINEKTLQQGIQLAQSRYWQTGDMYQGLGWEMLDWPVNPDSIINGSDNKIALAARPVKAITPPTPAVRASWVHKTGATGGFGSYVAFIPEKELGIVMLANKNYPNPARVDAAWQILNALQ
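AmpC (5.3 nM in the dispensed reagent) in 20 mM phosphate pH 7.0 with 0.01% (detergent screen) or 0.0001% Triton X-100 was preincubated with compounds for 15 min at room temperature. Nitrocefin was then added from an 800 uM solution, and hydrolysis was followed at 480 nm.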
AmpC inh detg – blocks E. coli AmpC beta-lactamase in detergent assay | P00811 | AmpC hydrolysis of nitrocefin, absorbance 480 nm, 0.01% Triton | Potency, µM (top dose mostly 114 µM), for inactives: top-dose activity change, negative = inhibition, actives largely listed as inhibitors | hit rate 0.041% among 370,000 | AID 485294;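 further: 0% = no-compound wells and -100% = no-enzyme wells; nearly all actives have a fitted effect of over 25% in size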
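AmpC (5.3 nM in the dispensed reagent) in 20 mM phosphate pH 7.0 with 0.01% (detergent screen) or 0.0001% Triton X-100 was preincubated with compounds for 15 min at room temperature. Nitrocefin was then added from an 800 uM solution, and hydrolysis was followed at 480 nm.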
Sm TGR block – inhibitors of Schistosoma mansoni thioredoxin glutathione reductase; Q962Y6; purified TGR, DTNB reduction, TNB absorbance 405 nm; Potency, µM (top dose mostly 114 µM), without a hit: top-dose activity change, negative = inhibition, usual class: inhibitors; hit rate 3% among 360,000; AID 485364; further: nearly all actives have a fitted effect of over 60% in size
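TGR 20 nM + NADPH 100 uM (dispensed conc.), cpd preinc 15 min RT; start with NADPH (500 uM addition) then DTNB (15 mM addition). Kinetic TNB absorbance, 405 nm filter. Four-parameter Hill fit across titration.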
Giardia FBPA inh – blocks Giardia fructose-bisphosphate aldolase activity. hit rate 0.71% among 290,000. A8B2U2. Potency, µM (titrated, usually from 59.6 µM), for the others: at the highest dose activity, negative = inhibition, actives largely listed as inhibitors. purified Giardia FBPA. AID 2451; further: nearly all actives have a fitted effect of over 55% in size
Target sequence (A8B2U2 whole entry, looked up): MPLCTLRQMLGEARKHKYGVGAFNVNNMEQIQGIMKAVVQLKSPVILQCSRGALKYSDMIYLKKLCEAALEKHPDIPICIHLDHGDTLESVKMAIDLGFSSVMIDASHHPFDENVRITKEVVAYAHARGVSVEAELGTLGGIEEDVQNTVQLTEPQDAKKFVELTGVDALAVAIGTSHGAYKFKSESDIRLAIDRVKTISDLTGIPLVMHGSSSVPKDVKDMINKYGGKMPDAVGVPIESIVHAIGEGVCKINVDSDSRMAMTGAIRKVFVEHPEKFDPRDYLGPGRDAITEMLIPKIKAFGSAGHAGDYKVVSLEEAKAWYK
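Giardia FBPA (40 nM reagent) was preincubated 10 min at RT with compound (up to 57.5 uM final), then substrate plus GAPDH/TPI/NAD/arsenate coupling system with diaphorase/resazurin was added; resorufin fluorescence (525/598 nm) was read after 20 min.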
RE007 growth inh – less growth of the S. pombe RE007 Vpr strain. S. pombe RE007 Vpr strain, BacTiter-Glo ATP luminescence, 24 h. Potency, µM (titrated, usually from 92.2 µM), without a hit: top-dose activity change, negative = less growth, usual class: inhibitors. hit rate 0.21% among 360,000. AID 651644; active means well fitted falling curve with a large enough effect; inconclusive means small, poorly fitted or top-dose-only effect; inactive means no such curve, though single readings can be large or run the other way; further: nearly all actives have a fitted effect of over 50% in size
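Fission yeast strain RE007, carrying one chromosomally integrated HIV-1 vpr copy, was seeded at OD 0.01 in PMG+AL medium with 23 nL pinned compound. After 24 h at 30 °C and 99% humidity, viability was read by BacTiter-Glo luminescence.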
* hit, by the source's call; ? = inconclusive; . = no result shown; ! = a repeat was not active; [ ] = another dose, or the depositor's remark. Compounds with a hit are over-represented: about 3.4% of the library has one in this group of screens. Unless noted, the call rests on the fitted dose curve; in most records, active means well fitted curve in the direction sought with a large enough effect; inconclusive means small, poorly fitted or top-dose-only effect, or another doubt; inactive means no such curve, though single readings can be large; an effect the other way counts as inactive or inconclusive. Unless noted, on the % scale 0 is the no-effect control and ±100 the full control effect; potency means the concentration at half of the fitted maximal effect.

SMILES | AmpC inh no detg | AmpC inh detg | Sm TGR block | Giardia FBPA inh | RE007 growth inh
CCc1ccc(N(C(C)=O)C2C=CS(=O)(=O)C2)cc1 (centres undefined) | 0.16µM* | 3% | 2% | 0% | -15%
O=C(CCS(=O)(=O)c1nc(-c2cccs2)cc(C(F)(F)F)n1)Nc1cccc(O)c1 | . | 7% | 32µM* | . | .
C/C(=N/NS(=O)(=O)c1ccc(C)cc1C)c1ccc2c(c1)OCO2 | -32% | ? | -17% | 0% | 9%
CCOC(=O)c1c(C)oc2c1c(CN1CCN(C(=O)OCC)CC1)c(O)c1ccccc12 | 0% | -6% | 0.56µM* | ? | -16%
Cc1c(/C(O)=C2\C(=O)C(=O)N(CCN(C)C)C2c2ccccc2)cnn1-c1ccccc1 (centres undefined) | -3% | -13% | 13µM* | -1% | -10%
O=S(=O)(N/N=C/c1ccc(N2CCOCC2)cc1)c1ccccc1 | -17% | 7% | 35µM* | -11% | 22%
Cc1cc(C(=O)OCC(=O)N(C)c2ccccc2)c(C)o1 | -10% | . | . | . | -14%
O=C1CC(Cc2ccccc2)C(=O)N1Cc1ccco1 (centres undefined) | -7% | 0% | 16µM* | -11% | -20%
CCOC(=O)c1c(C)[nH]c(C(=O)OCC(=O)NCc2ccc(C)cc2)c1C | -49% | 0% | -2% | . | 2%
O=C1Nc2ccccc2Oc2cc(Oc3cccc(Cl)c3)ccc21 | . | 0% | 0% | . | .
On1ccccc1=S | -42% | ? | -31% | . | 4.5µM*
COC(=O)c1ccccc1NC(=O)/C=C/c1ccco1 | -6% | -16% | 40µM* | 0% | -10%
Cc1cccc(C(=O)Oc2ccc(/C=N/NC(=O)c3ccc(O)cc3)cc2)c1 | 14µM* | -2% | 6% | 1% | 34%
Cc1cc(Nc2cc(C)on2)n2ncnc2n1 | -13% | ? | -9% | ? | -4%
CCN(CC)CCn1c(NC(=O)c2ccccc2O)nc2ccccc21 | 227% | ? | 45µM* | 13% | 4%
COc1ccc(S(=O)(=O)N2CCN(C)CC2c2ccccc2)cc1 (centres undefined) | -1% | -19% | -2% | . | -4%
COc1ccc(NC(=O)CN(C)C(=O)c2cc(-c3ccco3)nc3ccccc23)cc1 | -18% | -9% | 5µM* | . | 4%
O=C(CCNc1ccc(F)c(Cl)c1)c1ccco1 | -23% | -5% | 8.9µM* | -4% | -24%
CCOc1ccc(CCNC(=O)c2c(C)noc2C)cc1OCC | -26% | -1% | -2% | . | 6%
c1csc(C2Nc3cccc4cccc(c34)N2)c1 | -24% | 2% | 22µM* | -29% | -18%
CCOc1ccc(C(=O)c2cn(Cc3ccccc3OC)c3cc4c(cc3c2=O)OCCO4)cc1 | . | -2% | ? | . | .
CCCNC(=O)C1CC2Cn3c(nc4ccccc43)C2N1C (centres undefined) | 2% | 2% | 40µM* | . | 3%
O=c1c2c3c(sc2nc2n1CCCCC2)CCCC3 | -1% | -13% | -16% | 1% | ?
CC(C)Sc1nc(N2CCCC2)c2c(c1C#N)CC(C)(C)OC2 | 19% | -8% | 1% | 8% | -13%
CN1CC[C@]23c4c5ccc(O)c4OC2[C@H](O)C=CC3[C@H]1C5 (some centres undefined) | -17% | . | . | . | -19%
SMILES | AmpC inh no detg | AmpC inh detg | Sm TGR block | Giardia FBPA inh | RE007 growth inh
CCN(CC)c1ccc(S(=O)(=O)N2CCOCC2)cc1NC(=O)COC(=O)/C=C/c1ccc(C)o1 | 50% | ? | 32µM* | . | 5%
COc1ccc(C2/C=C\CN(CC(C)(C)C)CC(=O)N2Cc2ccc(F)cc2)cc1 (centres undefined) | 111% | 0% | 32µM* | -2% | -8%
Cc1ccc(C)c(N2CCN(CCCNC(=O)Cn3cc4c(n3)CCC(C)C4)CC2)c1 (centres undefined) | 35µM* | ? | 1% | -2% | 2%
COc1ccc2[nH]c3c4c(ccc3c2c1)C(=O)C=CC4=O | -35% | 3% | 0.71µM* | ? | 9%
C=C(CO)CC1CC(O)[C@]2(C)OC3CC4OC5C[C@]6(C)O[C@]7(C)CCC8OC9C[C@]%10(C)OC%11C(C)=CC(=O)OC%11CC%10OC9C[C@@H](C)C8OC7CC6O[C@]5(C)C/C=C\C4OC3CC2O1 (some centres undefined) | 152% | 1% | 4% | -6% | -3%
O=C(c1ccc(CNS(=O)(=O)c2ccc(Br)cc2)cc1)N1CCC2(CC1)OCCO2 | -3% | -15% | -12% | 6% | -6%
COc1ccc(NC(=O)Nc2ccc3c(c2)CCC3)c(OC)c1 | 21%[2.29 µM] | ? | 5% | 6% | -4%
CCOC(=O)CS(=O)(=O)c1nc(-c2ccc(F)cc2)cc(C(F)(F)F)n1 | -18% | -13% | 2.8µM* | -1% | ?
CC(=O)c1cc2c(cc1NC(=O)CCn1cnnn1)OCO2 | -20% | -13% | 50µM* | 2% | -6%
O=C(CCNc1cc(Cl)cc(Cl)c1)c1ccco1 | -9% | 0% | ? | 0% | ?
CC1=N/C(=C/c2ccco2)C(=O)O1 | -30% | 6% | 28µM* | ? | -2%
O=C1NC(=Nc2ccc3ccccc3c2)S/C1=C/c1ccco1 | 32µM* | 2% | 28µM* | -8% | -30%
S=C(NCCCc1ccccc1)NC1CCCCC1 | -31% | 0% | -20% | ? | -16%
Cc1[nH]n(-c2ccccc2)c(=O)c1C(c1cccc([N+](=O)[O-])c1)c1c(C)[nH]n(-c2ccccc2)c1=O | -44% | -3% | -23% | -24% | -11%
COc1ccc(NC(=O)c2c(NCc3cccs3)sc3c2CCC(C)C3)c(OC)c1 (centres undefined) | . | 17% | -8% | . | .
Cc1ccc(NC(=O)c2cnc(N3CCCC3)nc2C)cc1F | . | -5% | 1% | . | .
Cc1cc([N+](=O)[O-])ccc1-c1ccc(C2Nc3ccccc3C(=O)N2O)o1 (centres undefined) | -57% | -7% | -42% | 11% | -1%
CCOc1ccccc1NC1=C(Cl)C(=O)N(c2ccc(OC)cc2)C1=O | -29% | -5% | -27% | 1% | 14%
O=C(COC(=O)C12CC3CC(CC(C3)C1)C2)N1CCN(S(=O)(=O)c2ccccc2)CC1 | -24% | ? | -15% | -2% | 4%
COC(=O)CN1C(=O)S/C(=C/c2ccc(N3CCCCC3)o2)C1=O | 79% | -1% | 7.1µM* | ? | -25%
COc1ccc(S(=O)(=O)n2nc(-c3cc(OC)c(OC)c(OC)c3)cc2N)cc1OC | 50% | -7% | 9% | -5% | 3%
O=C(Nc1nnc([C@H]2C[C@H](O)[C@@H](CO)O2)s1)NC(c1ccccc1)c1ccccc1 | . | . | . | . | -1%
NC1=NC(=O)/C(=C\c2ccc(O)c([N+](=O)[O-])c2)S1 | -15% | -12% | 4% | -6% | -24%
COc1cc2c(cc1NC(=O)COc1ccc(Br)cc1)oc1ccccc12 | . | 13% | -3% | . | .
COc1ccc(NC(=O)c2ccc(NC(=O)c3cccnc3)cc2)cc1 | . | . | . | . | -1%

Bioassay records as filed in PubChem.
